# Results taken from PubChem BioAssay (NCI).
# The panel holds about 83,000 compounds, 20% with a hit somewhere; the sample as a whole holds those more often.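 A percent growth of 40 corresponds to 60% growth inhibition; 0 means no net growth; -100 means all cells died. Active threshold: below 10.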 Unmarked numbers belong to inactive results. The source made the active and inactive calls.
# Columns and labels:
# Assay in all cases: NCI-60 one-dose screen, 48 h (100 = growth as untreated, 0 = no growth, -100 = all killed)
# Conditions in all cases: 10 µM unless noted
# [1] = system: NCI-H23 lung
# [2] = system: NCI-H226 lung
# [3] = system: NCI-H322M lung
# [4] = system: HOP-62 NSCLC
# [5] = system: NCI-H460 lung
# [6] = system: HOP-92 NSCLC
# [7] = system: NCI-H522 lung
# [8] = system: A549/ATCC NSCLC
# [9] = system: 786-0 renal
# [10] = system: COLO 205 colon
# [11] = system: DU-145 prostate
# [12] = system: K-562 leukemia
# [13] = system: MALME-3M melanoma
# [14] = system: MDA-MB-231 breast
# [15] = system: RXF 393 renal
# [16] = system: SF-268 CNS
# [17] = system: SF-295 CNS
# [18] = system: SF-539 CNS
# [19] = system: UACC-257 melanoma
# [20] = system: M14 melanoma
Compound,growth [1],growth [2],growth [3],growth [4],growth [5],growth [6],growth [7],growth [8],growth [9],growth [10],growth [11],growth [12],growth [13],growth [14],growth [15],growth [16],growth [17],growth [18],growth [19],growth [20]
O=[N+]([O-])c1cccc(-c2nc3sccn3c2-c2ccnc(NCCCNS(=O)(=O)c3ccc(F)cc3)n2)c1,-7.3% (active),-3.92% (active),26.8%,12.5%,10.5%,46.2%,0.116% (active),9.67% (active),44.2%,4.52% (active),10.6%,7.51% (active),-9.59% (active),44.9%,53.4%,9.32% (active),5.57% (active),26.5%,0.0199% (active),0.021% (active)
C(=N\Nc1ccccn1)/c1ccccn1,12.1%,16%,15.7%,19.2%,7.9% (active),79.1%,-9.71% (active),12.2%,-41.9% (active),34.6%,9.51% (active),19.3%,-2.58% (active),47.6%,17%,-0.109% (active),21.7%,7.48% (active),-18.9% (active),-35.8% (active)
N#Cc1c(N)nc(N)nc1Nc1ccc(Br)cc1,102%,83.9%,89.9%,119%,96.7%,92.3%,70.9%,78.2%,123%,135%,98.7%,99%,107%,87.3%,94.3%,92.5%,91%,89.6%,92%,163%
Cc1nn(-c2ccccc2)c2nc(C)n(-c3ccc(Br)cc3)c(=O)c12,16%,49%,51.3%,35.1%,7.92% (active),56.3%,-14.1% (active),21.3%,43.3%,1.32% (active),8.77% (active),9.29% (active),45.9%,50.3%,-15.8% (active),51.2%,4.98% (active),-5.52% (active),60%,9.88% (active)
C/C(Cc1ccc(Cl)cc1)=C(\c1ccc(OCCN2CCCCCC2)cc1)c1ccc(OC(=O)Cc2ccccc2)cc1,71.3%,84.1%,67.3%,85.7%,18.2%,48.4%,62.9%,61.3%,65%,-45.1% (active),75.9%,1.27% (active),69.5%,82.4%,53.6%,60.2%,90.4%,81.5%,89.3%,21.8%
Nc1cc(O)cc2cccnc12,53.1%,94.4%,104%,86.6%,67.6%,103%,50.6%,86.3%,105%,113%,107%,88%,89.8%,78.5%,135%,107%,95.4%,101%,91.2%,83.8%
COc1cc(NCCCCCN=C(N)NC(N)=NC(C)C)c2ncccc2c1,-37.5% (active),71.2%,50.7%,57%,55.7%,32.5%,-16.1% (active),89.9%,92.3%,-30.3% (active),104%,26.1%,-19.2% (active),22%,131%,29%,98.3%,44.9%,-8.06% (active),67.7%
CC(C)n1cc2c(N)ncnc2n1,103%,94.5%,86.6%,96.4%,107%,144%,99.3%,102%,100%,118%,128%,98.5%,86.3%,109%,115%,106%,102%,105%,121%,107%
c1ccc2c(Nc3cccc4ccccc34)cccc2c1,73.4%,72.3%,103%,56.3%,42.9%,28.1%,46.4%,48.1%,81.2%,58.3%,86.4%,11.2%,50%,46%,83.8%,72.7%,69.1%,56.9%,80.3%,30.3%
OCCNCCNc1c2ccccc2nc2ccccc12,64.8%,58.3%,52.7%,60.7%,54.6%,81.1%,41.6%,98.2%,84.9%,47.9%,88.3%,69.8%,42.1%,57.9%,102%,55.9%,95.4%,69.8%,102%,90.9%
COc1cc2c(=O)n(CC3CCCCC3)c3c4cc[nH]c4ncc3c2cc1OC,45.3%,34.5%,59%,19.2%,21.1%,1.65% (active),35.1%,31.6%,46.4%,6.79% (active),50.3%,5.36% (active),65.9%,25.5%,-4.27% (active),28.8%,42.9%,-7.56% (active),84.9%,49.2%
COc1cc(C#N)cc(OC)c1OCCN(CCOc1c(OC)cc(C#N)cc1OC)S(=O)(=O)c1ccc(C)cc1,96%,104%,91.6%,100%,112%,88.5%,95.1%,100%,92.7%,113%,115%,94%,108%,112%,70.9%,107%,94.2%,105%,97.7%,99.7%
COc1cccc(-c2nc3sccn3c2-c2ccnc(NCCCNS(=O)(=O)c3ccccc3)c2)c1,29.1%,32.6%,69.4%,62.2%,38.3%,42%,27.9%,29%,59.5%,37.7%,42.2%,13.9%,50.8%,58.8%,63.7%,49.9%,28.6%,73.1%,50.9%,38%
CCCCCCCCCCCCNC(=O)[C@H]1CSC(c2ccc(OC)c(F)c2)N1 (stereo not given in full),-78.2% (active),-71.4% (active),-98.4% (active),-81.8% (active),-71.8% (active),-93.8% (active),-73.5% (active),-88.5% (active),-96.6% (active),-81.5% (active),-87.6% (active),-52.7% (active),-92.3% (active),-88.3% (active),-96.1% (active),-69.2% (active),-88.4% (active),-94.3% (active),-94.1% (active),-89.6% (active)
CC(C)(C)n1cc(-c2ccnc(NCCCNS(=O)(=O)c3cccc4ccccc34)c2)c(-c2cccc(O)c2)n1,42.1%,41%,43.4%,47.7%,2.1% (active),37.7%,15.8%,29.2%,-0.248% (active),-79.1% (active),42.5%,-4% (active),-19.2% (active),11.8%,0.843% (active),37.5%,8.6% (active),41.8%,-23.9% (active),2.67% (active)
CCCCCn1cnc2c(=S)nc[nH]c21,102%,110%,121%,110%,98.5%,101%,90%,118%,106%,105%,124%,97.9%,111%,131%,160%,124%,119%,91%,131%,120%
